Source: PubChem
The list is not random: actives were taken first. Their share in the collection is about 12%.
ALDH1A1 block – inhibitors of human aldehyde dehydrogenase 1A1; P00352; 7.3% of 220,000 active; AID 1030; Purified ALDH1A1, NADH fluorescence, propionaldehyde substrate; Potency, µM (top dose mostly 75.3 µM), hits mostly inhibitors; active = well fitted inhibition curve with a large enough effect, not every such curve was filed as active; inconclusive = small, poorly fitted or top-dose-only effect, or another doubt; inactive = no such curve, though single readings can be large or run the other way
Target sequence (P00352 whole entry, looked up): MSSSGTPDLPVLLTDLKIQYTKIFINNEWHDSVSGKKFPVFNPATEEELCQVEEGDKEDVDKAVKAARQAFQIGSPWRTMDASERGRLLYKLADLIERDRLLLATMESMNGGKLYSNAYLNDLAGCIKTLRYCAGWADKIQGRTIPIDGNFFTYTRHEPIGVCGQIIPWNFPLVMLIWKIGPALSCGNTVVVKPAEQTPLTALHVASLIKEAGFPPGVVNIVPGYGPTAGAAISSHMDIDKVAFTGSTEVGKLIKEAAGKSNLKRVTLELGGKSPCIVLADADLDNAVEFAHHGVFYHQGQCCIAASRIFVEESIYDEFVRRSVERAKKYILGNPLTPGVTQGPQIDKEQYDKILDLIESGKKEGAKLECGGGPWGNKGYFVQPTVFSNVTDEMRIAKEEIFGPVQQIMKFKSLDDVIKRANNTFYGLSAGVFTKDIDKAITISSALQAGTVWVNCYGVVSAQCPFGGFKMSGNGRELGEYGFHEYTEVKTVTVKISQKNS
RORg inh – ROR gamma (mouse) transcription inhibition; 5.4% of 310,000 active; Drosophila S2 Gal4-RORgamma UAS-luciferase reporter, 20 h; AID 2551; Potency, µM (titrated, usually from 53.6 µM), most hits filed as inhibitors; P51450; note: nearly all actives have a fitted effect of over 60% in size
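A Gal4/UAS one-hybrid system in insect cells: metallothionein-promoter Gal4–ROR gamma fusion plus Photinus luciferase reporter. Copper sulfate 700 uM final, 20 hr ambient incubation, luminescent detection after 10 min with reagent.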
Sfp inh – Sfp phosphopantetheinyl transferase inhibition | Potency, µM, usual class: inhibitors | Biochemical Sfp PPTase activity, qHTS | Q9F4F7 | 3.5% of 310,000 active;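 note: the enzyme is Sfp with the accession as filed and its product quenches rhodamine fluorescence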
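Fluorescence-quenching assay: 15 nM Sfp-PPTase preincubated 15 min at room temperature with compound, then 5 uM rhodamine-CoA and 12.5 uM BHQ-2-labelled YbbR peptide added. Fluorescence (ex 525/em 598 nm) read at start and after 30 min; difference gives rate.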
PLK1 PBD inh – inhibitors of human PLK1 polo-box domain binding. P53350. Plk1 PBD binding of FITC phosphopeptide, fluorescence polarization. Potency, µM, most hits filed as inhibitors. 2.8% of 360,000 active; note: series mostly up to about 57 µM; nearly all actives have a fitted effect of over 65% in size
Gal4-VP16 FLuc – inhibits Gal4-VP16 luciferase reporter, ROR gamma counter-screen; Drosophila S2 Gal4-VP16 UAS-luciferase, luminescence, 20 h; 3.5% of 310,000 active; Potency, µM (highest dose often 53.6 µM), hits mostly inhibitors; AID 2546;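 note: Gal4-VP16 expression switched on by copper sulfate through the metallothionein promoter; nearly all actives have a fitted effect of over 50% in size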
Large screens that a line does not name were inactive. Unless noted, calls come from the whole dose curve; as a rule, active = well fitted curve in the direction sought with a large enough effect; inconclusive = small, poorly fitted or top-dose-only effect, or another doubt; inactive = no such curve, though single readings can be large; an effect the other way counts as inactive or inconclusive.

O=C(OCc1ccccc1)N1CCC2CC1c1cc(/C=C/CCCSc3ncccn3)ccc12 (centres undefined)	none (no result: ALDH1A1 block, RORg inh, Sfp inh, Gal4-VP16 FLuc)
COc1ccc([N+](=O)[O-])c2c1CCN2C(=O)CC[C@H](N)C(=O)O	none (no result: PLK1 PBD inh)
COc1ccccc1C(=O)Nc1ccc2c(c1)CCCN2C(=O)c1ccccc1	PLK1 PBD inh 23.8µM (no result: ALDH1A1 block)
CCOC(=O)CN1C(=O)N[C@@H](c2cccc(C(F)(F)F)c2)[C@H](C(=O)OC)[C@H]1C	none (no result: RORg inh, PLK1 PBD inh, Gal4-VP16 FLuc)
CCOC(=O)c1ccc(NC(=O)CCc2nc(-c3ccc(Cl)cc3)no2)cc1	Sfp inh 89.1µM
COCCCNc1nc2ccccc2nc1NS(=O)(=O)c1ccc(Cl)cc1	none (no result: ALDH1A1 block)
COC(=O)c1c(NC(=O)Cn2nc(C(F)F)cc2C(F)F)sc(C)c1C	ALDH1A1 block 11.2µM, Sfp inh 56.2µM, PLK1 PBD inh 15µM
CCc1ccccc1NC(=S)N(CCN1CCCCC1)Cc1ccco1	RORg inh 11.2µM
CCC(=O)Nc1ncnc2ncn(C(=O)CC)c12	none (no result: RORg inh, Sfp inh, PLK1 PBD inh, Gal4-VP16 FLuc)
O=C(CSC(=S)N1CCCCC1)Nc1nc(-c2ccccc2)c(-c2ccccc2)o1	RORg inh 5.6µM, Gal4-VP16 FLuc inconclusive
CC(=O)Nc1cccc(-c2ccnc3c2CC(C(=O)NCc2ccc(N4CCN(C)CC4)cc2)O3)c1 (centres undefined)	none (no result: ALDH1A1 block, RORg inh, Sfp inh, Gal4-VP16 FLuc)
O=C(NC(c1ccc(Cl)cc1)c1ccsc1)C1CCN(Cc2ccc(Oc3ccccc3)cc2)CC1 (centres undefined)	none (no result: ALDH1A1 block, RORg inh, Sfp inh, Gal4-VP16 FLuc)
CC1=C(C(=O)OC(C)C)C(c2cccc([N+](=O)[O-])c2)C(C(=O)OC2CN(C(c3ccccc3)c3ccccc3)C2)=C(N)N1 (centres undefined)	RORg inh inconclusive, Gal4-VP16 FLuc inconclusive (no result: ALDH1A1 block, PLK1 PBD inh)
O=C(N/N=C/c1ccccc1)c1cccc2ccccc12	none (no result: ALDH1A1 block, RORg inh, Sfp inh, Gal4-VP16 FLuc)
COc1ccc(C(N)c2csc(Nc3ccc(C(=O)NCCCO)cn3)n2)cc1 (centres undefined)	none (no result: ALDH1A1 block, RORg inh, Sfp inh, Gal4-VP16 FLuc)
Cc1ccc(Cn2c(SCC(=O)NCC3CCCO3)nc3ccsc3c2=O)cc1 (centres undefined)	ALDH1A1 block 20µM
CC/C(=N/Nc1ccc(Cl)cc1)c1cnnc(SC)n1	ALDH1A1 block 10µM
COCCn1c(=O)[nH]c2cc(C(=O)NCC3CCCO3)ccc2c1=O (centres undefined)	ALDH1A1 block inconclusive
COc1ccc(C=O)cc1COc1ccccc1F	ALDH1A1 block inconclusive
O=C(Nc1ccc([N+](=O)[O-])cc1Cl)c1cc(Cl)ccc1O	ALDH1A1 block inconclusive, RORg inh 1.3µM, Gal4-VP16 FLuc 1.3µM
CCOC(=O)c1csc(NC(=O)c2cc3ccccc3o2)n1	RORg inh 3.16µM, Gal4-VP16 FLuc inconclusive
COc1cc(CNCCc2ccccc2)cc(Cl)c1OCc1ccccc1	ALDH1A1 block inconclusive, RORg inh inconclusive, Sfp inh 31.6µM, Gal4-VP16 FLuc inconclusive
Fc1ccc(-c2nc3n(c2-c2ccncc2)CCS3)cc1	none (no result: PLK1 PBD inh)
CCCCN(C=O)c1c(CC)nc2ccc(C(=O)NCCCN3CCCC3=O)cn12	none (no result: ALDH1A1 block, RORg inh, Sfp inh, Gal4-VP16 FLuc)
O=C(C1CCN(S(=O)(=O)c2cnc[nH]2)CC1)N(CCc1ccccc1)Cc1ccccc1	none
O=C(CSc1nnc(-c2ccncc2)n1Cc1ccco1)c1ccc(Cl)cc1	ALDH1A1 block inconclusive, Sfp inh 22.4µM
CCCNC(=O)C1(C)CCCN(C(=O)c2cccc(C(F)(F)F)c2)C1 (centres undefined)	none (no result: ALDH1A1 block, RORg inh, Sfp inh, Gal4-VP16 FLuc)
COc1cc(/C=C(\C#N)C(=O)Nc2ccc(C(=O)O)cc2)ccc1OC(=O)c1cccc(F)c1	Sfp inh inconclusive, PLK1 PBD inh 24µM (no result: ALDH1A1 block)
C=CCC1NS(=O)(=O)O[C@H](CCCC)[C@@H]1O (some centres undefined)	PLK1 PBD inh inconclusive (no result: ALDH1A1 block)
COC(=O)C1=C(C)NC(=S)NC1c1ccc(-c2cc(Cl)ccc2Cl)o1 (centres undefined)	RORg inh 4µM, Sfp inh 40µM, Gal4-VP16 FLuc 4.5µM (no result: ALDH1A1 block)
CCOC(=O)c1oc2ccccc2c1CN1CCCCC1	Sfp inh inconclusive
CC1=C(C(=O)O)N2C(=O)C(NC(=O)c3nn(C)cc3Cl)C2SC1 (centres undefined)	Sfp inh 40µM, PLK1 PBD inh 27µM
O=C1C=C[C@@H](O)[C@H]2[C@@H]3C(=O)N(Cc4ccc5c(c4)OCO5)C(=O)[C@@H]3CC[C@H]12	none (no result: PLK1 PBD inh)
COc1ccc(C(C)=O)cc1COC(=O)CNC(=O)c1ccccc1F	ALDH1A1 block 7.1µM, PLK1 PBD inh inconclusive
O=C(OCCN1CCOCC1)C(c1ccccc1)c1ccccc1	ALDH1A1 block 25µM
Cc1sc(-n2c(C)cc(/C=N/n3cnnc3)c2C)c(C#N)c1C	ALDH1A1 block 4µM, RORg inh inconclusive, Sfp inh 20µM, PLK1 PBD inh 17µM, Gal4-VP16 FLuc inconclusive
O=c1c(CCc2ccccc2)nc2cncnc2n1Cc1ccccc1	ALDH1A1 block 25µM (no result: PLK1 PBD inh)
CC(=O)c1cc(O)c2ccccc2c1O	Sfp inh 45µM, PLK1 PBD inh 5.3µM (no result: ALDH1A1 block)
COc1ccc(C=CC(=O)c2ccc([N+](=O)[O-])cc2)cc1	none (no result: ALDH1A1 block, RORg inh, Sfp inh, Gal4-VP16 FLuc)
COc1ccc(-c2csc(C(NC(C)=O)c3cccc(F)c3)n2)cc1 (centres undefined)	none (no result: ALDH1A1 block, RORg inh, Sfp inh, Gal4-VP16 FLuc)
CCN1C(=O)[C@@H]2[C@@H]3CN(S(=O)(=O)c4ccc(C)cc4)[C@@H](c4ccccc4)[C@@H]3C(=O)C[C@@H]2C1=O	none (no result: ALDH1A1 block, RORg inh, Sfp inh, Gal4-VP16 FLuc)
Cc1ccc(C)c(OCCC(=O)Nc2ccccc2C(=O)NC2CC2)c1	none (no result: ALDH1A1 block, RORg inh, Sfp inh, Gal4-VP16 FLuc)
CCC(Oc1ccc(Br)cc1Cl)C(=O)Nc1nnc(C2CC2)s1 (centres undefined)	RORg inh 13µM, Gal4-VP16 FLuc inconclusive (no result: ALDH1A1 block)
C=CCN1C(=O)C2(NC(=O)c3ccccc3N2)c2ccccc21 (centres undefined)	ALDH1A1 block inconclusive
